# Results taken from PubChem BioAssay AID1745851 (National Center for Advancing Translational Sciences (NCATS), 2022).
# The other results are listed elsewhere or left out. Entries that show only a call come without a potency. Records with an inconclusive call do not appear. Activity calls are given as the source filed them. Calls come from the whole dose curve; as a rule, active = well fitted inhibition curve with a large enough effect; inconclusive = small, poorly fitted or top-dose-only effect; inactive = flat fitted curve, though single readings scatter.
# Test: Counterscreen for Target Class Profiling of Small Molecule Inhibitors of Methyltransferases
# Conditions: MTase-Glo coupled enzymes, SAH conversion luminescence, no MTase; series mostly up to 57.3 µM
# Excerpt: PI: Matthew D. Hall Ph.D. and Quinlin M. Hanson Ph.D. National Center for Advancing Translational Sciences (NCATS) National Institute of Health (NIH) Rockville, MD Target class profiling (TCP) is a chemical biology approach amenable to investigating understudied biological targets. TCP is achieved by developing a generalizable assay platform and applying it to screen a curated set of compound libraries against representative members of a target class. Small molecule methyltransferases (SMMTase) are a subclass of methyltransferase that act on metabolites to modulate signaling pathways, metabolize xenobiotics, or balance the available methyl pool. We screened four curated libraries totaling 27,574 unique compounds against the SMMTases nicotinamide N-methyltransferase (NNMT), phenylethanolamine N-methyltransferase (PNMT), histamine N-methyltransferase (HNMT), glycine N-methyltransferase (GNMT), catechol O-methyltransferase (COMT), and guanidinoacetate N-methyltransferase (GAMT). The data generated by this TCP can be leveraged for informed tool molecule development. For example, in the associated publication we identified a chemotype of HNMT-selective inhibitors. Additionally, we identified a putative SMMTase-selective inhibitor with potential as a tool molecule for studying broader methyltransferase biology. High-through put screening assays were developed at the National Center for Advancing Translational Science (NCATS) for the enzymes NNMT, PNMT, HNMT, GNMT, COMT, and GAMT. Enzymatic activity was measured as a function of SAM cofactor conversion using the MTase Glo kit (Promega) for all enzymes. All assays were performed in 1536-well format with substrates and SAM concentrations at KM values. Enzyme concentration and assay timing were optimized for 10-20% SAM conversion. Initial screening of 27,574 compounds was done as single-point assays using the highest compound concentration (40 uM). 1,434 compounds were identified as hits (at least 50% inhibition) under these conditions. These compounds were replated in 11-point dose response and assayed against NNMT, PNMT, HNMT, GNMT, COMT, GAMT, and a counter-assay. The IC50 and efficacy (maximal response) values were determined for each dose-response curve. These values are also accounted for in the area under the curve (AUC) values.
# PROTOCOL TABLE (as described by Inglese J, Shamu CE and Guy RK. 2007) SEQUENCE No. (e.g., 1, 2, 3, etc.); PARAMETER (e.g., Cells, Incubation, Reagent, etc.); VALUE; DESCRIPTION. 1; Reagent; 3 uL; SAH (16 uM) in reaction buffer, columns 1-48. 2; Reagent; 1 uL; SAM (4x) in reaction buffer, columns 1-48. 3; Controls; 23 nL; DMSO in column 4; sinefungin in DMSO (0 uM - 40 uM) in 7-point 1:2 dilution series (n = 2) in column 2. 4; Compounds; 23 nL; Columns 5-48. 5; Time; 20 min; Incubation. 6; Reagent; 1 uL; MTase-Glo reagent (5X), columns 1-48. 7; Time; 30 min; Incubation. 8; Reagent; 5 uL; MTase-Glo Detection reagent, columns 1-48. 9; Time; 30 min; Incubation. 10; Detection; Luminescence; ViewLux uHTS Microplate Imager (PerkinElmer). NOTES (numbers refer to Sequence numbers above) 1, 2. White Medium Binding 1536-well plates (white, flat bottom, medium binding Cat# AWK010000A, Aurora Microplates, Scottsdale, AZ); Reaction buffer: 50 mM Tris, pH 8.0, 3 mM MgCl2, 1 mM EDTA, 50 mM NaCl, 1 mM DTT, and 0.1 mg/mL BSA; refer to tables 2 and S1 for specific reagent concentrations. 3, 4. Pintool transfer 5, 7, 9. Room temperature 5. Final reaction conditions: 1 uM SAH, 4 uM SAM, 50 mM Tris, pH 8.0, 3 mM MgCl2, 1 mM EDTA, 50 mM NaCl, 1 mM DTT, and 0.1 mg/mL BSA. 7. Conversion of SAH to ADP; MTase Glo Kit (Promega, Madison, WI). 9. Conversion of ADP to ATP and detection by UltraGlo luciferase; MTase Glo Kit (Promega, Madison, WI). 10. Settings: 20 s exposure, 1X binning, high gain, medium speed. REFERENCES: Inglese J, Shamu CE and Guy RK, Reporting data from high throughput screening of small molecule libraries, Nature Chemical Biology, 2007, 3(8): 438-441. doi.org/10.1038/nchembio0807-438. […]
row,SMILES,Potency
1,O=C(Nc1ccc2ncnc(N3CCCCC3)c2c1)C1CCCCC1,9.61 µM (active)
2,COc1ccccc1-c1[nH]nc2ncc(C(=O)N3CCN(Cc4ccccc4)CC3)nc12,inactive
3,CC1(C)[C@H](Cc2cc(-c3ccccc3)on2)C[C@@H]1NCC1CC1,inactive
4,CCOc1ccccc1CN1CCC(Cc2nc(-c3cccnc3)n[nH]2)C1 (configuration not stated),inactive
5,COc1cc2c(cc1O)NC(=O)CC2c1cn[nH]c1-c1cc(C)ccc1C (configuration not stated),inactive
6,COc1ccc(-c2nc3ccncc3[nH]2)cc1,inactive
7,CCCS(=O)(=O)N1CCCC(Cn2c(C)nc3cccnc32)C1 (configuration not stated),inactive
8,Cc1cnc(C2CCC2)n1C1CCN(C(=O)CCC2CCCC2)CC1,inactive
9,Cn1ccc(Nc2cc3c(cn2)CN(CCc2ccccc2)CCN3)n1,inactive
10,CC(C)c1nccn1CCCNc1nc(-c2ccncc2)nc2c1cnn2C,inactive
11,CC(C)CCN1CC2(CCCN(C(=O)c3ccn(C)c(=O)c3)C2)CCC1=O (configuration not stated),inactive
12,CCCc1sc(NC(=O)C[C@H]2NC(=O)c3ccccc3NC2=O)nc1C(=O)OC,inactive
